Over roughly 33,000 sequences, “E-score (-0.5 to 0.5)” has its median near -0.0014; the highest 2% begin near 0.25. Shown is part of a subset that was picked to be rich in the highest values.
Target: T1, Cad1 (UniProt P24813)
T1 sequence: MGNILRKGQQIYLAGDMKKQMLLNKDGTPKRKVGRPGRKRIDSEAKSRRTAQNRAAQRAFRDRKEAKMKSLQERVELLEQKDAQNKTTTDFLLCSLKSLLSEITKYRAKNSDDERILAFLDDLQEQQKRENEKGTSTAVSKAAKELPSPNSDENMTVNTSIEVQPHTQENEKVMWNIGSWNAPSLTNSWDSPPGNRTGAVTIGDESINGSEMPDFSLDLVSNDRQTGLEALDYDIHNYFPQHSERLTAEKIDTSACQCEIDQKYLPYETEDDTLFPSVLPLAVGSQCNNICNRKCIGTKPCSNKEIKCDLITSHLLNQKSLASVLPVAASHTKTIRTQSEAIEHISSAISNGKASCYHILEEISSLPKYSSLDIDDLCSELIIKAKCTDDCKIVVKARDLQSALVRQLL
Test: PBM E-score (8-mer binding enrichment) (E-score (-0.5 to 0.5)); higher = stronger / more preferred TF binding
Conditions: protein concentration: 100 nM; construct: GST-full length
Outline: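 Universal all-10-mer Agilent arrays, fresh or stripped once, were converted to double-stranded form by primer extension. GST-tagged yeast transcription factors from PURExpress in vitro transcription/translation, full-length or DNA-binding domain only, were applied at about 100-200 nM and detected with fluorescent anti-GST. After masliner normalisation, the Universal PBM Analysis Suite scored each ungapped eight-base word together with its reverse complement by E-score.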

Sequence | PBM E-score
AGTATCTC | 0.178
AGCAGCGG | -0.0904
GTTACGAA | 0.17
CGCAGACC | -0.146
ATTAATGA | 0.306
CTTTGTTC | 0.0827
ACTTATAC | 0.154
GGATCGAA | 0.045
AATTTTGT | 0.143
AAGTCGAC | 0.256
ATCAACCC | 0.0896
ACGGCTGA | 0.0503
GAGAGAAA | 0.14
ATATCCCA | 0.0408
AGCCCATA | -0.0468
ACAGTCCC | -0.188
CCTAATCG | 0.168
CGCGCGAG | 0.302
CGTCGACG | 0.103
ATGAAAAT | 0.0649
CTATATTA | 0.241
CCTTGTAA | 0.049
ACCCGCGA | 0.0834
CCATAGTC | -0.0534
CAGCTAAA | -0.121

Sequence | PBM E-score
CGGAACAC | 0.235
AGACCGGA | -0.062
GATCAGCA | 0.141
AGATCCCG | 0.281
ATGGCCAC | -0.21
CTCGTAAG | 0.264
CCACTGTC | -0.0971
ATACGTAA | 0.2
AAAAGCGC | 0.0216
ATTTGTCG | 0.147
ACACAGCG | 0.251
ATTATTAA | 0.384
CTAATTAC | 0.199
ACATTGTC | 0.292
ACCAAGGC | -0.0921
ACAAATAG | 0.182
CATATTAG | 0.179
ATAATCAG | 0.225
AATGTAAT | 0.324
AATAAGAA | 0.252
AGAATGAT | 0.0516
GCAAAAGA | -0.0108
AAATTATC | 0.246
GGACGTCA | -0.159
GATATTAC | 0.293

Sequence | PBM E-score
CGTTGAAG | -0.178
GTTCGGAA | 0.174
CAAGCACA | -0.0831
CCCCTATA | -0.144
CTACTGCC | -0.162
AGTACGCA | -0.129
CCAATCGA | 0.105
GGAATCGA | 0.00927
AAGTAATG | 0.0383
CGGCTAAA | -0.0162
ATACTAAA | 0.231
GTTGCTGA | 0.111
ACTCGAGT | 0.311
CAATCAAC | 0.228
ACTACCGG | -0.231
AAGGCCAT | 0.0298
GGGACGAA | -0.108
AAACATAC | -0.123
CGCTTCTC | -0.0668
CGTAATCC | 0.191
AAGACCTT | -0.0766
AGTAAACT | 0.105
ACGTCGGG | -0.269
AAGTCCTG | -0.138
AATATCCG | 0.265

Sequence | PBM E-score
ACAAATAT | 0.262
AGTCGCGC | 0.212
ATGCTTAC | 0.112
AAGTTGGC | -0.125
TGGCGCAA | -0.0637
ACGGAAAA | 0.24
AATTATGT | 0.167
CGGCGCGA | 0.203
GCGCAGAA | 0.262
CGTATTAA | 0.0596
AATTAGGG | -0.172
AATCGCGC | 0.327
GGCTCATA | 0.0877
ATATATCC | 0.297
ACATTATC | 0.274
ATTATCGA | 0.107
ACGCATGC | 0.283
AGTTTCCG | 0.105
ATATCAAT | 0.253
GAGACGTA | -0.0175
GCGCGCAA | 0.303
CACGCTGA | 0.143
AATTTATC | 0.293
ATTTAATC | 0.285
CTGCTTAC | 0.276

Sequence | PBM E-score
AATATTCA | 0.157
ATTAAAAA | 0.221
AGACCTAT | 0.111
ATGATATC | 0.0971
AATTTCCG | 0.24
GCATATCA | 0.278
CTATTAAC | 0.141
CCGGAGAC | 0.036
AGCCGTCG | 0.219
GCCAGGGA | -0.103
GGCGGCTA | 0.0654
CTCAGCCC | -0.21
AACGCGAG | 0.115
AGAACGCG | 0.0894
AATTTTAT | 0.295
AGGATTAT | -0.0734
AATAGCGG | -0.0047
CTTGCTAC | -0.0445
CTCGTAAA | 0.0173
CGATCACG | 0.273
AGTCGCGG | -0.179
ATCTAGGC | -0.102
ACTAATAC | 0.301
AGCGCAAA | 0.189
TAATCTCA | 0.0993

Sequence | PBM E-score
CCATTATC | 0.0253
AATCGTGC | 0.276
ATTACAAA | 0.425
CCTAATAC | 0.013
CTATAGCA | -0.0148
CGCCGGCG | 0.301
GGCATTGA | -0.0489
CGAATACC | -0.104
GGTAAGCA | 0.257
CCGAAGAA | 0.00754
ATATTAAT | 0.368
AACTTGGG | -0.0849
GGTGGGTA | -0.0656
GTTAGTTA | 0.155
AGTAATCC | 0.229
CGCTATTA | 0.253
TACCGCGA | 0.172
AATTTGCG | 0.173
ACTATAGG | -0.161
AAGGTTGC | -0.00934
GAATGATA | 0.223
CTCCATGA | 0.0675
AATGCATA | 0.0741
ACTAAGCT | 0.223
ACATTAAA | 0.11

Sequence | PBM E-score
CTACTTCA | -0.0482
TATTACAA | 0.152
CTAAGCTA | 0.135
AATTAGAT | 0.252
ATATATTA | 0.368
AAATTTAT | 0.171
ATGCGCAC | 0.14
AGCTATCA | 0.118
CGGGGGCC | -0.42
CTTAACTA | 0.283
AACCCCGC | -0.159
ATTACACG | 0.0358
CCCGCCTA | 0.0947
AGTAATAT | 0.346
GGCGCTCA | 0.149
GTGACTTA | 0.1
ATTCCGGG | 0.122
AACCGCGT | 0.122
CTTAAGCC | 0.00617
AATACACC | 0.255
GGTTGAGA | -0.224
CTTATTCA | 0.17
AGGTAAAT | -0.00978
CACTAATG | -0.0516
ATCAGCAG | 0.191
